# Experimental data from the supplement of paper PMC8728848.
# This is one part of a sample in which the strongest signals are shown more often than they occur.
# B1: PX14343A-bvu-539-29-539 (Bacteroides vulgatus) (protein)
# chain: DSLTESSSNTFWQTPDDALMALASCYDALQSNQLYNSDQYSLGPLYMDCISDNGGHFNWSGWMEGYDMAMGIHTPSSSIIGSYWKDCYEVISRCNVLIANIDRVDMDASQKAIYQAEAKTIRALMYINLTMTYQDVPFLTAPLTIDEAECEKTDRAAIVAHVMTDLQDAAEVLPQNASSRGHITKGAALSLLGRVALYNEKWDDAIAAYKQVQGLGYSLDPSYAKLFTQSGETSPEIIFAVRYEGPGMSEGAAFNAHWNTPLEAMNGTIDLADAYYCKDGKPTTDTKIAELNGGGGLDVSKPNPAHFENRDPRLYSTLFVPGMLWNGKGGIDTSASNPYANVYGGAAASLSTVYVYKYFDPTDTSNSWDNGQDFYVVRYAEVLLSLAEAMVQKGGYVYSDVTALVNEVRQRADVNMPTVEEVEGTSLSKDELLEVIKHERRVELAFEGLRLFDLYRWKELDKAVANIENERTMYGLAYEARKFNGERDYVWPLPTAELDTNKKLVQHDLWK
# Assays:
# Test in all cases: glycan array binding signal (z-score within array); higher = stronger binding
# Details in all cases: glycan notation: IUPAC condensed, linker removed
# [1] = molecular target: Fuc(a1-2)Gal(b1-3)GalNAc(b1-4)[Neu5Ac(a2-3)]Gal(b1-4)Glc
# Summary of the method: (§1)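 Columns mapping to the same glycan were averaged after glycan names were converted to IUPAC-condensed notation. The data come from 3228 arrays in the Consortium for Functional Glycomics database, limited to those with an available protein sequence. Binding is reported as a within-array Z-score averaged across arrays of one protein sequence and across linkers.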
# [2] = molecular target: Fuc(a1-2)Gal(b1-3)GlcNAc(b1-3)[Neu5Ac(a2-6)Gal(b1-4)GlcNAc(b1-6)]Gal(b1-4)Glc
# Summary of the method: as §1
# [3] = molecular target: Fuc(a1-2)Gal(b1-4)GlcNAc(b1-3)Gal(b1-4)GlcNAc(b1-2)Man(a1-3)[Fuc(a1-2)Gal(b1-4)GlcNAc(b1-3)Gal(b1-4)GlcNAc(b1-2)Man(a1-6)]Man(b1-4)GlcNAc(b1-4)GlcNAc
# Summary of the method: as §1
# [4] = molecular target: Fuc(a1-2)Gal(b1-4)[Fuc(a1-3)]GlcNAc(b1-3)Gal(b1-4)[Fuc(a1-3)]GlcNAc
# Summary of the method: as §1
# [5] = molecular target: Fuc(a1-2)Gal3S(b1-4)GlcNAc
# Summary of the method: as §1
# [6] = molecular target: Fuc(a1-2)[Gal(a1-3)]Gal(b1-4)GlcNAc(b1-3)[Fuc(a1-2)[Gal(a1-3)]Gal(b1-4)GlcNAc(b1-6)]GalNAc
# Summary of the method: as §1
# [7] = molecular target: Fuc(a1-2)[GalNAc(a1-3)]Gal(b1-3)GalNAc(a1-3)[Fuc(a1-2)]Gal(b1-4)GlcNAc
# Summary of the method: as §1
# [8] = molecular target: Fuc(a1-2)[GalNAc(a1-3)]Gal(b1-3)GlcNAc(b1-6)GalNAc
# Summary of the method: as §1
# [9] = molecular target: Fuc(a1-3)[Gal(b1-4)]GlcNAc(b1-6)GalNAc
# Summary of the method: as §1
# [10] = molecular target: Fuc(a1-3)[Gal3S(b1-4)]GlcNAc6S
# Summary of the method: as §1
# Fuc(a1-4)GlcNAc = molecular target: Fuc(a1-4)GlcNAc
# Summary of the method: as §1
# [11] = molecular target: Gal(a1-3)[Gal(a1-4)]Gal(b1-4)GlcNAc
# Summary of the method: as §1
# Gal(a1-4)Gal(b1-4)GlcNAc = molecular target: Gal(a1-4)Gal(b1-4)GlcNAc
# Summary of the method: as §1
# Gal(b1-3)GlcNAc = molecular target: Gal(b1-3)GlcNAc
# Summary of the method: as §1
# [12] = molecular target: Gal(b1-3)GlcNAc(a1-3)Gal(b1-4)GlcNAc
# Summary of the method: as §1
# [13] = molecular target: Gal(b1-3)GlcNAc(b1-2)Man(a1-3)[Gal(b1-3)GlcNAc(b1-2)Man(a1-6)]Man(b1-4)GlcNAc(b1-4)GlcNAc
# Summary of the method: as §1
# [14] = molecular target: Gal(b1-3)GlcNAc(b1-3)Gal(b1-4)GlcNAc(b1-3)Gal(b1-4)GlcNAc(b1-2)[Gal(b1-3)GlcNAc(b1-3)Gal(b1-4)GlcNAc(b1-3)Gal(b1-4)GlcNAc(b1-6)]Man(a1-6)[Gal(b1-3)GlcNAc(b1-3)Gal(b1-4)GlcNAc(b1-3)Gal(b1-4)GlcNAc(b1-2)Man(a1-3)]Man(b1-4)GlcNAc(b1-4)[Fuc(a1-6)]GlcNAc
# Summary of the method: as §1
# [15] = molecular target: Gal(b1-4)GlcNAc(b1-2)Man(a1-3)Man(b1-4)GlcNAc(b1-4)GlcNAc
# Summary of the method: as §1
# [16] = molecular target: Gal(b1-4)GlcNAc(b1-2)Man(a1-6)[GlcNAc(b1-2)Man(a1-3)]Man(b1-4)GlcNAc(b1-4)GlcNAc
# Summary of the method: as §1
# [17] = molecular target: Gal(b1-4)GlcNAc(b1-3)Gal(b1-4)GlcNAc(b1-2)Man(a1-3)[Gal(b1-4)GlcNAc(b1-3)Gal(b1-4)GlcNAc(b1-2)Man(a1-6)]Man(b1-4)GlcNAc(b1-4)[Fuc(a1-6)]GlcNAc
# Summary of the method: as §1
# [18] = molecular target: Gal(b1-4)GlcNAc(b1-3)Gal(b1-4)GlcNAc(b1-3)Gal(b1-4)GlcNAc(b1-2)Man(a1-3)[Gal(b1-4)GlcNAc(b1-3)Gal(b1-4)GlcNAc(b1-3)Gal(b1-4)GlcNAc(b1-2)Man(a1-6)]Man(b1-4)GlcNAc(b1-4)GlcNAc
# Summary of the method: as §1
# [19] = molecular target: Gal(b1-4)GlcNAc(b1-3)Gal(b1-4)GlcNAc(b1-3)Gal(b1-4)GlcNAc(b1-3)Gal(b1-4)GlcNAc(b1-2)Man(a1-3)[Gal(b1-4)GlcNAc(b1-3)Gal(b1-4)GlcNAc(b1-3)Gal(b1-4)GlcNAc(b1-3)Gal(b1-4)GlcNAc(b1-2)Man(a1-6)]Man(b1-4)GlcNAc(b1-4)GlcNAc
# Summary of the method: as §1
# [20] = molecular target: Gal(b1-4)GlcNAc(b1-3)Gal(b1-4)GlcNAc(b1-3)Gal(b1-4)GlcNAc(b1-3)Gal(b1-4)GlcNAc(b1-2)[Gal(b1-4)GlcNAc(b1-3)Gal(b1-4)GlcNAc(b1-3)Gal(b1-4)GlcNAc(b1-3)Gal(b1-4)GlcNAc(b1-6)]Man(a1-6)[Gal(b1-4)GlcNAc(b1-3)Gal(b1-4)GlcNAc(b1-3)Gal(b1-4)GlcNAc(b1-3)Gal(b1-4)GlcNAc(b1-2)Man(a1-3)]Man(b1-4)GlcNAc(b1-4)[Fuc(a1-6)]GlcNAc
# Summary of the method: as §1
# [21] = molecular target: Gal(b1-4)GlcNAc(b1-3)Gal(b1-4)GlcNAc(b1-3)Gal(b1-4)GlcNAc(b1-3)Gal(b1-4)GlcNAc(b1-3)Gal(b1-4)GlcNAc(b1-2)Man(a1-3)[Gal(b1-4)GlcNAc(b1-3)Gal(b1-4)GlcNAc(b1-3)Gal(b1-4)GlcNAc(b1-3)Gal(b1-4)GlcNAc(b1-3)Gal(b1-4)GlcNAc(b1-2)Man(a1-6)]Man(b1-4)GlcNAc(b1-4)GlcNAc
# Summary of the method: as §1
# [22] = molecular target: Gal(b1-4)GlcNAc(b1-3)Gal(b1-4)GlcNAc(b1-3)Gal(b1-4)GlcNAc(b1-3)Gal(b1-4)GlcNAc(b1-3)Gal(b1-4)GlcNAc(b1-2)[Gal(b1-4)GlcNAc(b1-3)Gal(b1-4)GlcNAc(b1-3)Gal(b1-4)GlcNAc(b1-3)Gal(b1-4)GlcNAc(b1-3)Gal(b1-4)GlcNAc(b1-6)]Man(a1-6)[Gal(b1-4)GlcNAc(b1-3)Gal(b1-4)GlcNAc(b1-3)Gal(b1-4)GlcNAc(b1-3)Gal(b1-4)GlcNAc(b1-3)Gal(b1-4)GlcNAc(b1-2)Man(a1-3)]Man(b1-4)GlcNAc(b1-4)[Fuc(a1-6)]GlcNAc
# Summary of the method: as §1
# [23] = molecular target: Gal(b1-4)GlcNAc(b1-6)GalNAc
# Summary of the method: as §1
# Gal3S(b1-3)GlcNAc = molecular target: Gal3S(b1-3)GlcNAc
# Summary of the method: as §1
# [24] = molecular target: Gal3S(b1-4)[Fuc(a1-3)]GlcNAc
# Summary of the method: as §1
# [25] = molecular target: GalNAc3S(b1-4)[Fuc(a1-3)]GlcNAc
# Summary of the method: as §1
# [26] = molecular target: GlcNAc(b1-3)Gal(b1-4)GlcNAc(b1-3)Gal(b1-4)GlcNAc(b1-3)Gal(b1-4)GlcNAc(b1-3)Gal(b1-4)GlcNAc(b1-2)Man(a1-3)[GlcNAc(b1-3)Gal(b1-4)GlcNAc(b1-3)Gal(b1-4)GlcNAc(b1-3)Gal(b1-4)GlcNAc(b1-3)Gal(b1-4)GlcNAc(b1-2)Man(a1-6)]Man(b1-4)GlcNAc(b1-4)[Fuc(a1-6)]GlcNAc
# Summary of the method: as §1
# [27] = molecular target: GlcNAc(b1-3)[GlcNAc(b1-6)]Gal(b1-4)GlcNAc
# Summary of the method: as §1
# [28] = molecular target: Man(a1-3)[Man(a1-6)]Man(b1-4)GlcNAc(b1-4)GlcNAc
# Summary of the method: as §1
# [29] = molecular target: Man(a1-3)[Man(a1-6)]Man(b1-4)GlcNAc(b1-4)[Fuc(a1-6)]GlcNAc
# Summary of the method: as §1
# Man(a1-6)Man = molecular target: Man(a1-6)Man
# Summary of the method: as §1
# [30] = molecular target: Neu5Ac(a2-3)Gal(b1-3)[Neu5Ac(a2-6)]GalNAc
# Summary of the method: as §1
# [31] = molecular target: Neu5Ac(a2-3)Gal(b1-4)GlcNAc
# Summary of the method: as §1
# [32] = molecular target: Neu5Ac(a2-3)Gal(b1-4)GlcNAc(b1-3)Gal(b1-4)GlcNAc(b1-3)Gal(b1-4)GlcNAc(b1-2)Man(a1-3)[Neu5Ac(a2-3)Gal(b1-4)GlcNAc(b1-3)Gal(b1-4)GlcNAc(b1-3)Gal(b1-4)GlcNAc(b1-2)Man(a1-6)]GalNAc
# Summary of the method: as §1
# [33] = molecular target: Neu5Ac(a2-3)Gal(b1-4)GlcNAc(b1-3)Gal(b1-4)GlcNAc(b1-6)[Gal(b1-3)]GalNAc
# Summary of the method: as §1
# [34] = molecular target: Neu5Ac(a2-3)Gal(b1-4)GlcNAc(b1-6)GalNAc
# Summary of the method: as §1
# [35] = molecular target: Neu5Ac(a2-3)GalNAc(b1-4)GlcNAc
# Summary of the method: as §1
# [36] = molecular target: Neu5Ac(a2-8)Neu5Ac(a2-3)Gal(b1-3)GalNAc(b1-4)[Neu5Ac(a2-3)]Gal(b1-4)Glc
# Summary of the method: as §1
# [37] = molecular target: Neu5Ac(a2-8)Neu5Gc(a2-3)Gal(b1-4)GlcNAc
# Summary of the method: as §1
# [38] = molecular target: Neu5Gc(a2-3)Gal(b1-4)GlcNAc
# Summary of the method: as §1
# [39] = molecular target: Neu5Gc(a2-3)Gal(b1-4)[Fuc(a1-3)]GlcNAc
# Summary of the method: as §1
binder,measurement,setting,value
B1,glycan array binding signal (z-score),[1],-0.271
same,glycan array binding signal (z-score),[2],-0.213
same,glycan array binding signal (z-score),[3],8.08
same,glycan array binding signal (z-score),[4],-0.083
same,glycan array binding signal (z-score),[5],-0.406
same,glycan array binding signal (z-score),[6],7.49
same,glycan array binding signal (z-score),[7],0.132
same,glycan array binding signal (z-score),[8],-0.292
same,glycan array binding signal (z-score),[9],-0.298
same,glycan array binding signal (z-score),[10],-0.338
same,glycan array binding signal (z-score),Fuc(a1-4)GlcNAc,-0.448
same,glycan array binding signal (z-score),[11],6.76
same,glycan array binding signal (z-score),Gal(a1-4)Gal(b1-4)GlcNAc,-0.281
same,glycan array binding signal (z-score),Gal(b1-3)GlcNAc,-0.258
same,glycan array binding signal (z-score),[12],-0.396
same,glycan array binding signal (z-score),[13],0.765
same,glycan array binding signal (z-score),[14],4.27
same,glycan array binding signal (z-score),[15],8.02
same,glycan array binding signal (z-score),[16],-0.116
same,glycan array binding signal (z-score),[17],0.489
same,glycan array binding signal (z-score),[18],1.35
same,glycan array binding signal (z-score),[19],6.18
same,glycan array binding signal (z-score),[20],3.38
same,glycan array binding signal (z-score),[21],2.78
same,glycan array binding signal (z-score),[22],9.28
same,glycan array binding signal (z-score),[23],-0.291
same,glycan array binding signal (z-score),Gal3S(b1-3)GlcNAc,-0.038
same,glycan array binding signal (z-score),[24],-0.121
same,glycan array binding signal (z-score),[25],-0.399
same,glycan array binding signal (z-score),[26],0.355
same,glycan array binding signal (z-score),[27],-0.27
same,glycan array binding signal (z-score),[28],-0.432
same,glycan array binding signal (z-score),[29],-0.297
same,glycan array binding signal (z-score),Man(a1-6)Man,-0.184
same,glycan array binding signal (z-score),[30],0.662
same,glycan array binding signal (z-score),[31],-0.373
same,glycan array binding signal (z-score),[32],8.35
same,glycan array binding signal (z-score),[33],-0.244
same,glycan array binding signal (z-score),[34],0.089
same,glycan array binding signal (z-score),[35],-0.142
same,glycan array binding signal (z-score),[36],-0.102
same,glycan array binding signal (z-score),[37],4.74
same,glycan array binding signal (z-score),[38],-0.254
same,glycan array binding signal (z-score),[39],-0.404
